Publication PMC7862700, “An all-to-all approach to the identification of sequence-specific readers for epigenetic DNA modifications on cytosine”

Key:
Test in all cases: DAPPL (digital affinity profiling via proximity ligation, sequencing); 10 mM Tris-HCl pH 7.5, 50 mM NaCl, 1 mM DTT, 4% glycerol, room temperature, 30 min; GST-TFs on glutathione beads, 16-mer random dsDNA library, 0.1% formaldehyde crosslink after washing; high values mean tight binding
FEV = target: T1, FEV (Homo sapiens, UniProt Q99581 1-238); conditions: protein: recombinant; tags: N-terminal GST; dsDNA, one strand shown
T1 sequence: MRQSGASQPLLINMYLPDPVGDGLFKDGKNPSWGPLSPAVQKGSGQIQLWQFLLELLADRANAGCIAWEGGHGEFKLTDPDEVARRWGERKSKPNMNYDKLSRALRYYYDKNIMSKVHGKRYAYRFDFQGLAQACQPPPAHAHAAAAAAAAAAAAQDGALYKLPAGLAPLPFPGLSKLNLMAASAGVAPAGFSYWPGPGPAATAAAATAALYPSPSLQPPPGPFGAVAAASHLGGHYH
Summary of the method: (§1)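 GST fusions of human transcription factors were expressed in yeast and captured with glutathione beads. Once given DNA barcodes and pooled alongside a tag-only sample, they were incubated for 30 min at room temperature with 200 nmole of a random double-stranded 16-mer DNA library in Tris/NaCl/DTT/glycerol buffer, then washed, crosslinked (0.1% formaldehyde), proximity-ligated, PCR-amplified and sequenced on an Illumina NextSeq500. The binding signal of each hexamer is its read frequency for a factor divided by its frequency for the tag-only sample.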

ETV5 = ETV5 (Homo sapiens, UniProt P41161 1-510); conditions: protein: recombinant; tags: N-terminal GST; dsDNA, one strand shown
Summary of the method: as §1

HSF1 = HSF1 (Homo sapiens, UniProt Q00613 1-529); conditions: protein: recombinant; tags: N-terminal GST; chain copies: 3; dsDNA, one strand shown
Summary of the method: as §1

SPIC = target: T2, SPIC (Homo sapiens, UniProt Q8N5J4 1-248); conditions: protein: recombinant; tags: N-terminal GST; dsDNA, one strand shown
T2 sequence: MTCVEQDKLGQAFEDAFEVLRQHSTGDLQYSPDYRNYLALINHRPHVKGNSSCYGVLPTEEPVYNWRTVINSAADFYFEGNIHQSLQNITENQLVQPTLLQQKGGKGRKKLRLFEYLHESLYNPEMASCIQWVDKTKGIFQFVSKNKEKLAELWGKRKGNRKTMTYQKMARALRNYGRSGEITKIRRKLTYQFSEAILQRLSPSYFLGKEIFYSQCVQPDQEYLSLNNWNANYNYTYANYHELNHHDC
Summary of the method: as §1

ELF4 = ELF4 (Homo sapiens, UniProt Q99607 1-663); conditions: protein: recombinant; tags: N-terminal GST; dsDNA, one strand shown
Summary of the method: as §1

ELK4 = target: T3, ELK4 (Homo sapiens, UniProt P28324-2 1-405); conditions: protein: recombinant; tags: N-terminal GST; dsDNA, one strand shown
T3 sequence: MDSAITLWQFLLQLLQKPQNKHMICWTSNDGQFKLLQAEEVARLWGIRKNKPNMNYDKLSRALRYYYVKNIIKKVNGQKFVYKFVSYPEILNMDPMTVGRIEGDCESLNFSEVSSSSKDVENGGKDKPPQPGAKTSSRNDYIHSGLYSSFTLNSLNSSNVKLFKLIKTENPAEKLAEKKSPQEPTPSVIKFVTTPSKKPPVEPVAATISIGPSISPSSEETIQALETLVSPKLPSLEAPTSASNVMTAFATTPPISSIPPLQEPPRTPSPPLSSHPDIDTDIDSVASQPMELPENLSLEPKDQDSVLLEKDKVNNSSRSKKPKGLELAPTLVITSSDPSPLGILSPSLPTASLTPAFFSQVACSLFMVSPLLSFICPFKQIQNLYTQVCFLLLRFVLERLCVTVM
Summary of the method: as §1

ETV2 = target: T4, ETV2 (Homo sapiens, UniProt O00321 1-342); conditions: protein: recombinant; tags: N-terminal GST; dsDNA, one strand shown
T4 sequence: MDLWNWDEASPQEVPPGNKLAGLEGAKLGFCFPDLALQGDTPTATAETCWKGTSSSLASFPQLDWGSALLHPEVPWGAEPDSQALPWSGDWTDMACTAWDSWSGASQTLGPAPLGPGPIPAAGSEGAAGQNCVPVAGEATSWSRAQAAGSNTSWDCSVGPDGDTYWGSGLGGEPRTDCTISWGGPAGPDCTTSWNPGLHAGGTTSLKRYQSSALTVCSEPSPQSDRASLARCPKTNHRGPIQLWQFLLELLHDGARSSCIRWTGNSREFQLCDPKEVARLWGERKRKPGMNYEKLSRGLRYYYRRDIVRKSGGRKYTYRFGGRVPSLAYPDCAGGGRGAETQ
Summary of the method: as §1

ELF3 = target: T5, ELF3 (Homo sapiens, UniProt P78545 1-371); conditions: protein: recombinant; tags: N-terminal GST; dsDNA, one strand shown
T5 sequence: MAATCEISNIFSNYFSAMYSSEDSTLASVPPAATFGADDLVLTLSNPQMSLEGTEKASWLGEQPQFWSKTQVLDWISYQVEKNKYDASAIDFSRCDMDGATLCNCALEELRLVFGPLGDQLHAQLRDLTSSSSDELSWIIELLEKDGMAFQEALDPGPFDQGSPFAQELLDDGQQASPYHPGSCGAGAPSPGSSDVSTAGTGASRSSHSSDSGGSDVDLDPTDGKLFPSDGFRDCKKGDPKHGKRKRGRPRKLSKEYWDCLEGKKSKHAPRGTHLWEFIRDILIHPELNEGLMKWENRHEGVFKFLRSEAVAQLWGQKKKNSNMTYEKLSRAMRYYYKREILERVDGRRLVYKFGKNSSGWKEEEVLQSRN
Summary of the method: as §1

CRX = CRX (Homo sapiens, UniProt O43186 1-299); conditions: protein: recombinant; tags: N-terminal GST; dsDNA, one strand shown
Summary of the method: as §1

Chain of ETV5 (P41161 whole entry): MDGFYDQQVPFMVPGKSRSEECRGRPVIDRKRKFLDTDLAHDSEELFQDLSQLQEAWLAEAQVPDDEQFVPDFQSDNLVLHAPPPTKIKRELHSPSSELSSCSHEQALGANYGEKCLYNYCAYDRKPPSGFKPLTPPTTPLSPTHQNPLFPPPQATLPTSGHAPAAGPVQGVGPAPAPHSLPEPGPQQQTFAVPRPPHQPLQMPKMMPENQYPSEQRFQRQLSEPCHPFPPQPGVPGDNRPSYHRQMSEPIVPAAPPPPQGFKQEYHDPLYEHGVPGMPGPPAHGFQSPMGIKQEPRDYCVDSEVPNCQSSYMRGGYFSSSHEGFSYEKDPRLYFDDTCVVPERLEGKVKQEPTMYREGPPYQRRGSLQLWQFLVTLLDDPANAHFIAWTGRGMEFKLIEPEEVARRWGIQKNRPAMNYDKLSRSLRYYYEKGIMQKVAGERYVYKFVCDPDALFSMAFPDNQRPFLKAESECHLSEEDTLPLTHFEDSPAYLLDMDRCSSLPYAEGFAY
Chain of HSF1 (Q00613 whole entry): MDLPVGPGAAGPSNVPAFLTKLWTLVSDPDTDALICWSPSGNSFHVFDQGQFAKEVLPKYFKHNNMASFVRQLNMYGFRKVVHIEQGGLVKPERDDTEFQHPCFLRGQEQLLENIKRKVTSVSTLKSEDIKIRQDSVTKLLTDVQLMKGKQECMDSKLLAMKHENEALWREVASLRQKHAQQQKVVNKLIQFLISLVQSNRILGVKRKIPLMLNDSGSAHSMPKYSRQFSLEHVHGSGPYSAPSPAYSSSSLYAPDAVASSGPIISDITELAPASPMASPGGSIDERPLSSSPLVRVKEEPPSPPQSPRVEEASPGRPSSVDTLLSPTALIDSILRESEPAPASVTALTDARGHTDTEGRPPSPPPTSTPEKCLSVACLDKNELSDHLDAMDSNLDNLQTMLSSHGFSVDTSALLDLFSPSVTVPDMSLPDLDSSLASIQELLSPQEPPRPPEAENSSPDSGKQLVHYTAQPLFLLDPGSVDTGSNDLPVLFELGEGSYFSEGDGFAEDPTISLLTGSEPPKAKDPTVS
Chain of ELF4 (Q99607 whole entry): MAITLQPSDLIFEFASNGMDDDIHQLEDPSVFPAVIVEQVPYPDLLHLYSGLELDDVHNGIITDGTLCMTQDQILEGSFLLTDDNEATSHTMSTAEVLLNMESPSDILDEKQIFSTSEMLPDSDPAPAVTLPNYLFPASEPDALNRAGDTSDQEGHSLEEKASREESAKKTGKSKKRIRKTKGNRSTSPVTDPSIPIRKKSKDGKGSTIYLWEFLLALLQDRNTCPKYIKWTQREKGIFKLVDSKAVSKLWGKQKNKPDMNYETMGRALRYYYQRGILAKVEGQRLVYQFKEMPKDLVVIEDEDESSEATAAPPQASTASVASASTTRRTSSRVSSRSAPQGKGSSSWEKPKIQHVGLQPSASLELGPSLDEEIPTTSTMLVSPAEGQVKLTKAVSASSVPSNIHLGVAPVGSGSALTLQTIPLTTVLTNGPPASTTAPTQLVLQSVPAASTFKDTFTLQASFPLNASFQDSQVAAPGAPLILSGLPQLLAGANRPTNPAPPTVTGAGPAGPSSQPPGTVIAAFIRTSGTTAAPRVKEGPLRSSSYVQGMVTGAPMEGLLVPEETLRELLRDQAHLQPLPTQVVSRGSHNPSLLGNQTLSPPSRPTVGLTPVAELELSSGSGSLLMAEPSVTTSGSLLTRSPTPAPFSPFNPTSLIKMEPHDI
Chain of CRX (O43186 whole entry): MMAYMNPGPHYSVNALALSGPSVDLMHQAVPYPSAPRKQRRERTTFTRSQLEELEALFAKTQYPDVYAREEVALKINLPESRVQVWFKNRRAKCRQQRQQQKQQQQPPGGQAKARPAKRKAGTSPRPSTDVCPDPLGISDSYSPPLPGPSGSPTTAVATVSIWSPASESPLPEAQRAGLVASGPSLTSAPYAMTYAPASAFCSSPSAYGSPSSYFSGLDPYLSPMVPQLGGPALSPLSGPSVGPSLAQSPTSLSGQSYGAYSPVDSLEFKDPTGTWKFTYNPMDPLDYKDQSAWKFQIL

TCTTAC
binding signal (FEV): 1.23 fold enrichment (6-mer frequency, TF over GST control) | binding signal (ETV5): 1.28 fold enrichment (6-mer frequency, TF over GST control) | binding signal (HSF1): 1.23 fold enrichment (6-mer frequency, TF over GST control) | binding signal (SPIC): 1.29 fold enrichment (6-mer frequency, TF over GST control) | binding signal (ELF4): 1.27 fold enrichment (6-mer frequency, TF over GST control) | binding signal (ELK4): 1.34 fold enrichment (6-mer frequency, TF over GST control) | binding signal (ETV2): 1.39 fold enrichment (6-mer frequency, TF over GST control) | binding signal (ELF3): 1.13 fold enrichment (6-mer frequency, TF over GST control) | binding signal (CRX): 1.7 fold enrichment (6-mer frequency, TF over GST control)
